High-throughput results (PubChem BioAssay)
Rows were chosen to be rich in hits. Some 4.5% of all compounds tested hit in one or more screens of this group.
PfHsp40 rescue: restores yeast growth despite PfHsp40 toxicity; growth rescue, % at 12.5 µM; S. cerevisiae expressing PfHsp40, growth rescue, ATP luminescence; AID 504582; 0.68% of 340,000 active; in the data active = growth rescue above about 28%, passing the limit was not always enough;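 note: yeast W303a lacking pdr1 and pdr3 grown in galactose medium; growth measured after three days at 30 °C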
GDH-TPI inh: GDH-TPI coupled enzyme inhibition counter-screen; 1.2% of 360,000 active; inhibition, % at 4.8 µM; GDH-TPI coupled enzyme counterscreen, NADH absorbance; in the data active = inhibition above about 30%;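 note: 0% = DMSO wells and 100% = wells lacking the enzyme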
BJeLR viability: kills HRASV12-expressing BJeLR cells. BJeLR (HRASV12) viability, CellTiter-Glo ATP luminescence, 48 h. inhibition, % (concentration not given with the values). 0.17% of 300,000 active. AID 1554; in the data active = inhibition above about 50%
FBA Mtb inh: inhibitors of M. tuberculosis fructose-bisphosphate aldolase; purified M. tuberculosis FBA, fluorescence read-out; P9WQA3; 2.3% of 360,000 active; AID 588726; inhibition, % at 1 µM; in the data active = inhibition above about 27%;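 note: 0% = vehicle and 100% = reference inhibitor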
Target sequence (P9WQA3 whole entry, looked up): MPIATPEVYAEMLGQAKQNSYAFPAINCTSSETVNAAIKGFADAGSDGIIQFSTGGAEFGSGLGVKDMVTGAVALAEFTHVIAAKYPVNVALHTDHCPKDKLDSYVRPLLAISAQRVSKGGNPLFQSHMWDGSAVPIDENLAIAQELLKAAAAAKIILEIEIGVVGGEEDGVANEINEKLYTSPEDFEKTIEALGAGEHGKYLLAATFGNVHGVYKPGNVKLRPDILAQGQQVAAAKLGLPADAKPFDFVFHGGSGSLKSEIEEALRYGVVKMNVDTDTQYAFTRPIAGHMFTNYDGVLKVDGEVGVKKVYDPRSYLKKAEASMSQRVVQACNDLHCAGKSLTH
PrPC TRFRET: reduces human prion protein on the cell surface | P04156 | cell surface PrPC, TR-FRET read-out | inhibition, % at 13.8 µM | 0.43% of 370,000 active | AID 720596; in the data active = inhibition above about 24%; note: 0% = median of the test wells and 100% = reference compound wells
PrP UTR inh: inhibition of PrP 5' UTR reporter expression; inhibition, % (test concentration not listed); cell-based PrP 5' UTR mRNA reporter, plate reader; 0.35% of 340,000 active; in the data active = inhibition above about 52%; note: 0 = median of the neutral control wells
* hit, by the source's call; / = no result given; + = active, no number.

SMILES | PfHsp40 rescue | GDH-TPI inh | BJeLR viability | FBA Mtb inh | PrPC TRFRET | PrP UTR inh
COc1ccc(-c2sc3ccc(N4CCOCC4)cc3c2C#CC(C)(C)O)cc1 | 0 | 11 | / | 4 | -2 | -20
CCOC(=O)N/N=C\C=C\c1ccc2c(c1)OCO2 | -1 | 37* | -2 | 3 | -7 | -50
Cc1ccc(C(=O)N/N=C\c2ccc(-c3ccc(Cl)c(Cl)c3)o2)cn1 | -1 | 63* | 3 | 4 | -5 | -19
CCN(C[C@H]1N[C@@](Cc2ccccc2)(C(=O)OC)[C@H]2C(=O)N(Cc3ccccc3)C(=O)[C@@H]12)S(=O)(=O)c1ccc(-c2ccccc2)cc1 | 0 | 32* | / | 5 | -3 | -14
Nc1ccc(/C=C/C(=O)c2cccs2)cc1 | -1 | 20 | -2 | -12 | 9 | -94
CCO/C(C)=N/n1c2nc3ccccc3nc2c2c(=O)n(Cc3ccccc3Cl)c(C)nc21 | -1 | 33* | 3 | -4 | -25 | -15
Cc1c(CCC(=O)NCCCN2CCCC2=O)c(=O)oc2c(C)c(O)ccc12 | -1 | 15 | 0 | + | -2 | -26
CC(=O)Cc1nsc(NC(=O)c2oc(-c3ccccc3Cl)cc2C)n1 | 0 | 56* | 5 | 5 | -3 | -7
COC(=O)C1CN(CC(C)C)CCS(=O)(=O)N1Cc1ccc(Cl)cc1 (stereo unspecified) | / | / | / | / | 11 | /
O=c1[nH]c2ccc(Cl)cc2c(O)c1-c1ccccc1 | 0 | -4 | -3 | 34* | -1 | -3
CN(C)C=Nc1ccc2nn(-c3ccccc3)nc2c1 | 1 | 10 | -5 | 177* | -10 | -101
CC(C)CCNC(=O)c1onc(CSc2ccc(F)c(F)c2)c1C(=O)NCCC(C)C | 37* | 3 | 1 | -1 | 4 | -13
Cc1cc(Cl)ccc1C(O)c1ncc(-c2ccc(Cl)cc2)[nH]1 (stereo unspecified) | / | 11 | / | 3 | 13 | /
CC(C)(C)OC(=O)NN=C(c1ccc(O)cc1)c1ccc(O)cc1 | 15 | -2 | -5 | -4 | 1 | 2
COc1cccc(OCc2cc(C(=O)N3CCC(c4ccncc4)CC3)no2)c1 | -1 | -10 | 10 | 4 | 18 | -3
CCOC(=O)N1CCC(Nc2c(-c3ccc(C)cc3)c(=O)c2=O)CC1 | -2 | 36* | 4 | -3 | -20 | -11
COc1ccccc1/C=C/C(=O)NCC(=O)N=Nc1c(O)[nH]c2ccccc12 | -1 | 36* | 6 | 4 | -30 | 3
COc1cc(N/N=C/c2ccccc2O)ncn1 | 0 | 47* | -6 | 3 | -2 | -31
Nc1c(Cl)ncnc1N/N=C/c1ccccn1 | / | / | / | / | -31 | /
O=C(Nc1ccc(F)cc1)c1ccc(Br)c(S(=O)(=O)N2CCOCC2)c1 | 0 | 4 | 2 | 2 | -2 | -12
C=CCn1c(N)c(C(=O)NCC2CCCO2)c2nc3ccccc3nc21 (stereo unspecified) | 0 | 4 | -4 | 144* | -5 | -21
COc1ccc(C(=O)/C=C/Nc2ccc(S(N)(=O)=O)cc2)cc1OC | 1 | 58* | 12 | 8 | -13 | -7
CCCOC(=O)C1=C(C)NC2=C(C(=O)CC(C)(C)C2)C1c1ccc(N(C)C)cc1 (stereo unspecified) | -1 | 12 | 7 | 2 | -2 | -8
Cc1ccc(-c2c(C#N)c(N)nc3c2CCCCC3)o1 | 0 | 24 | -2 | 12 | -3 | -26
O=c1[nH]c2ccccc2c(=O)c2ccccc12 | / | 12 | / | 1 | -2 | /
SMILES | PfHsp40 rescue | GDH-TPI inh | BJeLR viability | FBA Mtb inh | PrPC TRFRET | PrP UTR inh
O=C(C1CC(=O)N(C2CCCCC2)C1)N1CCc2ccccc21 (stereo unspecified) | 61* | 2 | -7 | 0 | -3 | -18
c1ccc(-c2cc(-c3ccccc3)[n+](-c3ccccc3)c(-c3ccccc3)c2)cc1 | -1 | 15 | 15 | 5 | 20 | -9
O=C(NNC(=O)c1cccs1)c1ccc(Cl)c(S(=O)(=O)N2CCCC2)c1 | -1 | 27 | / | 2 | 13 | -9
S=C(NCCCn1ccnc1)Nc1cccc(Cl)c1 | 35* | -1 | 9 | -1 | 2 | -13
CC1COc2c(N3CCN(C)CC3)c(F)cc3c(=O)c(C(=O)O)cn1c23 (stereo unspecified) | 2 | 25 | -4 | 97* | 9 | -12
CCOc1ccccc1NC(=O)Nc1ccccn1 | 1 | 2 | -5 | 0 | -5 | -17
CCOC(=O)CSc1nc2ccccc2c(=O)[nH]1 | -1 | 7 | 5 | 5 | 5 | -64
COC(=O)c1sc(Nc2ccccc2)nc1C | 2 | 32* | -2 | 5 | -2 | -43
O=C(COc1ccccc1C(=O)N/N=C\c1ccc(O)c(O)c1)N/N=C/c1ccc(O)c(O)c1 | 5 | 56* | 1 | 1 | / | -20
CCCCC(=O)NC(c1ccc(C(C)C)cc1)c1ccc2cccnc2c1O (stereo unspecified) | -3 | 2 | 54* | -1 | 13 | 38
Cc1ccc(C(c2nnnn2C(C)(C)C)N(Cc2ccco2)Cc2cccs2)cc1 (stereo unspecified) | -2 | -11 | 2 | 36* | 1 | -36
COc1cc(C=NNC(=O)c2ccc(NS(=O)(=O)c3cccs3)cc2)cc(Br)c1O | 0 | 52* | / | 1 | 3 | 4
O=C(Oc1ccc(C(=S)N2CCOCC2)cc1)c1ccc([N+](=O)[O-])cc1[N+](=O)[O-] | 3 | 9 | -2 | 0 | -18 | -26
Cc1ccc2[nH]c(CSc3ccccc3)cc(=O)c2c1 | 0 | 15 | 0 | 1 | 11 | -21
COc1ccc2sc(N(CCN(C)C)C(=O)/C=C/c3cccs3)nc2c1 | 2 | 28 | -5 | 3 | -6 | -18
CC(/C=C/c1ccc2c(c1)OCO2)=N/NC(=O)c1ccc(C)nc1 | 0 | 36* | 0 | 4 | -1 | -2
CC(C)(C)N1Cc2nnn(CC3CCCCC3)c2-c2ccccc2S1(=O)=O | / | / | / | / | 8 | /
O=[N+]([O-])c1ccc(SCCc2ccccn2)cc1 | -2 | 13 | -1 | -2 | -10 | -103
N#CCOC(=O)C1CSC2(c3ccc(Br)cc3)CCC(=O)N12 (stereo unspecified) | 1 | 2 | -5 | 6 | -3 | -27
Clc1ccc(CCC(Cn2ccnc2)Sc2c(Cl)cccc2Cl)cc1 (stereo unspecified) | 120* | -4 | / | 6 | 4 | -9
CCCOc1ccc(/C=N/Nc2ccccn2)cc1OC | 1 | 35* | 0 | -8 | -8 | -101
CCOC(=O)CCc1c(C)c2ccc(OC3CCCCC3=O)c(C)c2oc1=O (stereo unspecified) | 0 | 8 | -12 | 23 | 1 | -16
CCOC(=O)c1nn(-c2ccc(C)c(C)c2)c(=O)c(C#N)c1C | 1 | 13 | -21 | 2 | -50 | -35
CCCn1nc(NC(=O)c2cccs2)c2cc3cc(C)ccc3nc21 | 48* | 9 | 3 | 12 | 2 | -15
Cc1ccccc1C(=O)Nc1ccccc1C(=O)N1CCC(C)CC1 | 0 | 5 | 7 | 5 | 8 | -12
COC(=O)C1CSC(C(=O)OC)N1C(=O)Nc1ccc(Cl)c(Cl)c1 (stereo unspecified) | 0 | -3 | 5 | 0 | -2 | -23
O=C(CSc1nnc(NC(=O)c2ccco2)s1)NC1CCCC1 | 1 | 40* | -10 | -3 | -2 | -11
